For 39 compounds, outcome results are on record in PubChem BioAssay AID602376 (Johns Hopkins Ion Channel Center, 2012).

Entries with a potency or affinity are not part of this list. Records with an inconclusive call do not appear. Active and inactive are the calls of the source.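 Rule for the calls: active = raises choline transporter activity at one or more tested doses and gives a fitted dose-response curve; inconclusive = no clear call, values can overlap the other calls; inactive = no choline transporter activation at any dose, or no curve.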

The target in this experiment is High affinity choline transporter 1 (Homo sapiens) (UniProt Q9GZV3). Kind of experiment: CHT activators, dose response, cell-based, 10-point CRC, membrane potential dye (AID 602376). Particulars: HEK293-CHT, choline-induced membrane potential dye, cells express CHT LV-AA mutant; series mostly up to 67 µM.
High affinity choline transporter 1 (Homo sapiens), sequence (Q9GZV3 whole entry, looked up): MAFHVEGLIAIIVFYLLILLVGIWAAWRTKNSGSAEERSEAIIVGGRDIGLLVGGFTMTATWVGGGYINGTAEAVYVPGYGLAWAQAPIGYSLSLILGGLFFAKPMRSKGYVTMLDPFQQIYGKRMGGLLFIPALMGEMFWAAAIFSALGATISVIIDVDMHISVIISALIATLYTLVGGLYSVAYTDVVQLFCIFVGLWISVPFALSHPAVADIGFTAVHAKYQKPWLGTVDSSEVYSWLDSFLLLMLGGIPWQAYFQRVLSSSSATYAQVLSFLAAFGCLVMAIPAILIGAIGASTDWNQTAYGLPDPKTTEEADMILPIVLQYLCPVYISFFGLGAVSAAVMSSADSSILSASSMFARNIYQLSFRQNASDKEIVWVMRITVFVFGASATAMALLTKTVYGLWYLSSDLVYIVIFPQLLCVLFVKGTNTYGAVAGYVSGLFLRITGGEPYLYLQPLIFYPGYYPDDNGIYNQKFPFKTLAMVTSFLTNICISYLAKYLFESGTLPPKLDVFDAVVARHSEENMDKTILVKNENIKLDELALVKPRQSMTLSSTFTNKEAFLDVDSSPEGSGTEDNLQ
As for `COc1ccc(-c2csc3nc(C)nc(N4CCCCC4)c23)cc1OC`, the outcome was inactive.

`Clc1ccc(CN2C3=NCCN3c3ccccc32)cc1Cl`: the outcome was inactive.

As for `CCCC(=O)N1c2ccccc2C(=C2SC(C(=O)OC)=C(C(=O)OC)S2)C(=S)C1(C)C`, the call was inactive.

As to `COC(=O)C1=C(C)N(Cc2ccccc2)C(=NCC(C)C)N[C@H]1c1ccccc1`, the compound was classed as inactive.

For the compound `O=C1CCC(C(=O)N(Cc2cccs2)C2(C(=O)NC3CCCCC3)CCCCC2)N1` (centres undefined), the compound was called inactive.

As to `COc1ccc(-c2noc(CSc3nc4ccccc4c(=O)n3-c3ccccc3)n2)cc1OC`, the outcome was inactive.

Regarding `Cc1ccc(-n2c(SCCN)nnc2-c2cccc(C)c2)cc1`, the call was inactive.

Turning to `CCOC(=O)c1c[nH]c2nc(C)ccc2c1=O`, the outcome was inactive.

As to `CCOc1cc(NC(=O)c2ccco2)c(OCC)cc1NC(=O)c1ccco1`, the compound was called inactive.

For the compound `COc1ccc(-c2cc(C(=O)NNC(=O)c3csc(N4CCOCC4)n3)c3ccccc3n2)cc1OC`, the call was inactive.

For the compound `O=C1CCCCCCCCCC/C(=N\O)CCCO1`, the result was inactive.

Consider `Cc1ccnc2nc(C(=O)Nc3nccs3)nn12`, for which the outcome was inactive.

Turning to `COc1ccc(C(=O)c2coc3ccc(O)c(CN4CCOCC4)c23)cc1`, the outcome was inactive.

`Cc1ccc(Cl)cc1N1CCN(C(=O)C2CCC(=O)N(C3CCCCCC3)C2)CC1` (centres undefined): the result was inactive.

On to `Cn1c(=O)c(=O)n(C)c2cc(S(=O)(=O)N3CCC(N4CCCCC4)CC3)ccc21`, for which the compound was called inactive.

In the case of `FC(F)(F)COc1nc(OCC(F)(F)F)nc(N2CCN(c3ccccc3)CC2)n1`, the result was inactive.

On to `COc1ccc(C(N)c2nccc3cc(OC)c(OC)cc23)cc1OC` (centres undefined), for which the compound was classed as inactive.

Regarding `O=C1CCN(Cc2ccccc2)CCN1[C@H](COc1ccccc1)Cc1ccccc1`, the compound was called inactive.

Turning to `O=c1c2ccccc2nc2n1C(CSCc1ccc(Cl)cc1)CS2` (centres undefined), the outcome was inactive.

Regarding `COc1ccc(N2CCN(c3oc(COc4ccccc4)nc3C#N)CC2)cc1`, the result was inactive.

With `CCC(C)Nc1nc(CN2CCOCC2)nc2sc3c(c12)CCC3` (centres undefined), the call was inactive.

With `CCOC(=O)c1c(CSc2ccsc2)n(C)c2cc(Br)c(O)c(CN(C)C)c12`, the compound was classed as inactive.

Take `O=C(COc1ccccc1)NCC(c1ccco1)N1CCN(c2ccccc2)CC1` (centres undefined): the call was inactive.

Consider `CC(C)CCNC(=O)/C=C/c1ccc(Br)cc1`, for which the call was inactive.

On to `CCOC(=O)c1c(C)nc2ccccc2c1-c1ccccc1`, for which the call was inactive.

`COc1cccc(C(c2nnnn2Cc2ccco2)N2CCN(c3cccc(C)c3C)CC2)c1OC` (centres undefined): the compound was classed as inactive.

With `CCCC12CN(C(=O)c3ccc([N+](=O)[O-])cc3)CC(C)(CN(C(=O)c3ccc([N+](=O)[O-])cc3)C1)C2=O`, the compound was classed as inactive.

Turning to `COc1ccccc1C1CC(c2ccc(Cl)cc2)Nc2ncnn21` (centres undefined), the outcome was inactive.

For `COc1cccc(-c2cn(C[C@H]3CC[C@@H]([C@@H]4CC[C@H](Cn5cc(-c6cccc(OC)c6)nn5)O4)O3)nn2)c1`, the result was inactive.

As to `CCOC(=O)C1CCN(C(=O)CCc2nnc3ccc(N4CCN(C)CC4)nn23)CC1`, the outcome was inactive.

With `CN1CCN(CCCn2cnc3c(=O)oc4ccccc4c32)CC1`, the result was inactive.

For the compound `CCC(=O)N(CCC(c1ccc(C)cc1)c1ccco1)Cc1ccco1` (centres undefined), the outcome was inactive.

`CCc1ccc(NC(=O)CSc2nc3ccccc3c(=O)n2CCCN2CCC(C)CC2)cc1`: the call was inactive.

For the compound `CC(C)(C)N(NC(=O)c1ccccc1)C(=O)c1cccc(C(=O)N(NC(=O)c2ccccc2)C(C)(C)C)c1`, the compound was classed as inactive.

Consider `O=C(NCCC1=CCCCC1)C1CCN(Cc2cnn(-c3ccccc3)c2-n2cccc2)CC1`, for which the outcome was inactive.

For the compound `CCCCn1c(N)c(N(CCC(C)C)C(=O)c2ccc(COc3ccccc3)o2)c(=O)[nH]c1=O`, the call was inactive.

On to `Cc1ccccc1OCc1n(CC(=O)OC2CC(C)CCC2C(C)C)c2ccccc2[n+]1C` (centres undefined), for which the compound was classed as inactive.

As to `O=C(COc1ccccc1)NCC(c1ccco1)N1CCN(c2ccc(F)cc2)CC1` (centres undefined), the result was inactive.

Regarding `COC(=O)C1=C(C)N(Cc2ccccc2)C(=NCc2ccc(OC)cc2)N[C@H]1c1cccc(F)c1`, the outcome was inactive.
